High-throughput results (PubChem BioAssay)
Sampled rows, rich in hits. Any-hit rate of the full collection: about 3%.
CF NFkB inh = inhibitors of PAF-induced NF-kB signaling, primary screen, cell-based, GFP fluorescence, uHTS; KKLEB NF-kB-GFP reporter, GFP fluorescence overnight; inhibition, % at 5 µM; 360,000 compounds, 0.86% hits; AID 588850, 2011;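 active = at least 50% inhibition at 5 µM, scaled per plate between neutral and stimulator controls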;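 also: PAF is a Pseudomonas aeruginosa culture filtrate used as stimulus; plate controls were PAF-stimulated DMSO wells for no effect and unstimulated DMSO wells for full effect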
TRPM1 prom inh = inhibitors of MITF-dependent TRPM1 promoter reporter, primary screen, cell-based, SK-MEL-5, single point, luciferase | 330,000 compounds, 0.83% hits | inhibition, % at 12.5 µM | SK-MEL-5 TRPM1 promoter luciferase, 24 h | AID 488899, 2010;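 active = mean inhibition across replicates of 60% or more, whatever share of single replicates reaches that level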
HIF-2a block = HIF-2a reporter inhibitors, primary screen, luminescence, 786-0 RCC cells. 360,000 compounds, 0.72% hits. 786-0 RCC cells HIF-2a reporter, luciferase luminescence, overnight. inhibition, % at 18.8 µM;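 active = inhibition of the luminescence signal of 40% or more relative to plate controls, in a single-dose primary screen at 18.75 µM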
Peg3 prom inh = Peg3 promoter-driven luciferase inhibitors, primary screen, cell-based, HeLa, luciferase luminescence | HeLa PEG-Prom luciferase reporter, overnight | 360,000 compounds, 1.7% hits | inhibition, % at 20 µM;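 active = inhibition of at least 50% at 20 µM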
LMP1 NFkB inh = EBV LMP1-driven NF-kappaB luciferase reporter inhibitors, primary screen, cell-based, luminescence, single point; inhibition, % at 12.5 µM; LMP1-induced NF-kappaB luciferase reporter cells; AID 504558, 2011; 350,000 compounds, 0.69% hits; in the data active = inhibition above about 41%;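 also: 0% = neutral control wells and 100% = reference inhibitor control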
KKLEB cytotox = cytotoxicity in KKLEB CF airway cells, primary screen, cytotoxicity control for CF NF-kB inhibitor project, cell-based, uHTS, fluorescence assay plates; KKLEB CF airway cells viability, ATPlite luminescence, overnight; hits give low values; cells stimulated with P. aeruginosa culture filtrate; 360,000 compounds, 0.36% hits; activity change (cytotoxicity), % at 5 µM;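 active = corrected activity change at or below -50% at 5 µM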
Mdm2-MdmX confirm = retested Mdm2-MdmX interaction blockers, confirmation, cell-based, luminescence, single concentration, set 2 | shares compounds with HIF-2a block | SaOS-2 split-luciferase Mdm2/MdmX complementation | inhibition, % at 8 µM | 740 compounds, 99% hits | AID 504601, 2011;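 active = mean inhibition of the luminescence signal across two replicates at or above 26 percent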
HIF-2a conf = HIF-2a reporter inhibitor retest, confirmation, luminescence, 786-0 RCC cells. shares compounds with HIF-2a block. HIF-2a luciferase reporter luminescence, overnight. inhibition, % at 18.8 µM. 1,800 compounds, 56% hits. AID 651580, 2012;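 active = mean inhibition across four replicates of at least 40 percent at the single tested concentration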
HIF-1a counter = HIF-1a luciferase reporter signal reduction – MiaPaCa-2 cells, single concentration, counter-screen for HIF-2a inhibitor project, confirmation; shares compounds with HIF-2a block; MiaPaCa-2 HIF-1a luciferase reporter, desferoxamine, overnight; inhibition, % at 18.8 µM; 1,800 compounds, 72% hits; AID 651589, 2012;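 active = mean inhibition of the reporter signal across four replicates at the single tested dose of 50% or more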
* = called active by the depositor.

How did O=C(NC(NC(=S)Nc1ccccc1)C(Cl)(Cl)Cl)c1cccc(Cl)c1 (configuration not stated) do in these assays?
CF NFkB inh: 18.8; TRPM1 prom inh: 7.4; HIF-2a block: 47.4*; Peg3 prom inh: 14.6; LMP1 NFkB inh: 14.1; KKLEB cytotox: -8.8; HIF-2a conf: 39.1; HIF-1a counter: 101.8*

Results for O=C(Cn1ncc(Cl)c(Cl)c1=O)NC(=O)NC1CCCCC1 ?
CF NFkB inh: 90.5*; TRPM1 prom inh: 115.2*; HIF-2a block: 84.2*; Peg3 prom inh: 89.3*; LMP1 NFkB inh: 3.8; KKLEB cytotox: -64.3*; Mdm2-MdmX confirm: 101.5*; HIF-2a conf: 91.7*; HIF-1a counter: 105.6*

What do the screens show for `CCc1nc2ccc(C(=O)NCCCN(C)C)cn2c1N(C)Cc1ccc(OC)cc1`?
CF NFkB inh: 28.1; HIF-2a block: -5.7; Peg3 prom inh: -9.5; KKLEB cytotox: -5.5

What do the screens show for `N#CCC(=O)N/N=C\c1cccc(OC/C=C/c2ccccc2)c1`?
CF NFkB inh: -5.1; TRPM1 prom inh: 10.1; HIF-2a block: 64.4*; Peg3 prom inh: 52.1*; LMP1 NFkB inh: 13.7; KKLEB cytotox: 8.8; HIF-2a conf: 71.4*; HIF-1a counter: 10.8

Results for CC(C)(C)NC(=O)C1c2ccccc2OCC(=O)N1Cc1ccccc1 (configuration not stated) ?
HIF-2a block: 2.5

What do the screens show for `COc1ccccc1NS(=O)(=O)c1ccc2ccccc2c1`?
CF NFkB inh: -0.2; TRPM1 prom inh: 2.3; HIF-2a block: 13.1; Peg3 prom inh: 27.8; LMP1 NFkB inh: 6.3; KKLEB cytotox: 12.4

Results for CN1CCc2c(sc(NC(=O)c3ccco3)c2C(N)=O)C1 ?
CF NFkB inh: -0.1; TRPM1 prom inh: -11.7; HIF-2a block: -53.3; Peg3 prom inh: -34.2; LMP1 NFkB inh: -5.1; KKLEB cytotox: 0.5

Results for O=C(OCc1ccccc1)c1c(-c2ccccc2)oc2c1C(OCCO)CCC2 (configuration not stated) ?
HIF-2a block: 4.7

Results for Cc1ccccc1NC(=O)/C=C/c1ccc([N+](=O)[O-])s1 ?
CF NFkB inh: 66.4*; TRPM1 prom inh: 92.5*; HIF-2a block: 85.9*; Peg3 prom inh: 107.2*; LMP1 NFkB inh: -16.9; KKLEB cytotox: -59.4*; HIF-2a conf: 68.2*; HIF-1a counter: 104.3*

What do the screens show for `O=C(NN=Cc1c(O)ccc2ccccc12)c1ccc2c(c1)OCO2`?
CF NFkB inh: 4.3; TRPM1 prom inh: inconclusive; HIF-2a block: -64.8; Peg3 prom inh: 15.0; LMP1 NFkB inh: 74.2*; KKLEB cytotox: -13.5; Mdm2-MdmX confirm: 87.7*

How did COc1ccc2c(c1)c1ccc3c(c1n2C)C(=O)C=CC3=O do in these assays?
CF NFkB inh: -1.0; TRPM1 prom inh: 91.9*; HIF-2a block: 78.3*; Peg3 prom inh: 104.4*; LMP1 NFkB inh: -92.3; KKLEB cytotox: -4.1; Mdm2-MdmX confirm: 102.2*
